Results published in PubChem BioAssay (NCATS).
Records with an inconclusive call do not appear. Where a call stands in place of a potency, no number is given. Activity calls are given as the source filed them. Calls come from the whole dose curve; as a rule, active = well fitted curve in the direction sought with a large enough effect; inconclusive = small, poorly fitted or top-dose-only effect, or another doubt; inactive = no such curve, though single readings can be large; an effect the other way counts as inactive or inconclusive.

Target: Cytochrome P450 3A4 (Homo sapiens) (UniProt P08684)
Sequence (P08684 whole entry, looked up): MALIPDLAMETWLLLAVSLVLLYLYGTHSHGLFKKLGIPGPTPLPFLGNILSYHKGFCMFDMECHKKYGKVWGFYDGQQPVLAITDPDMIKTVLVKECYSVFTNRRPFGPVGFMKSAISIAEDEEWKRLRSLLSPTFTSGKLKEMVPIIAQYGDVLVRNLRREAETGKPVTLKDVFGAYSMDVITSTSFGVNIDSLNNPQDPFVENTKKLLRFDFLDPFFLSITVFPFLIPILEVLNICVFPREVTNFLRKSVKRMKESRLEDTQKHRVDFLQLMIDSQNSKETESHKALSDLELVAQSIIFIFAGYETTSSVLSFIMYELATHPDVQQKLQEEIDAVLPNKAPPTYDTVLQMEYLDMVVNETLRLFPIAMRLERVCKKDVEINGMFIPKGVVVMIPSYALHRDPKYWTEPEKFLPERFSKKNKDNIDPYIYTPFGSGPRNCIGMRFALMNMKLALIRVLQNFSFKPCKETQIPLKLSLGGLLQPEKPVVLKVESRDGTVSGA
Assay: qHTS Assay for Activators of Cytochrome P450 3A4 (AID 885); note: nearly all actives have a fitted effect of over 65% in size
Details: recombinant CYP3A4, Luciferin-PPXE luminescence, 60 min; series mostly up to 57.1 µM
Summary of the method: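 Signal was normalized against complete inhibition by 57 uM ketoconazole. The reaction used 20nM CYP3A4 with 25uM Luciferin-PPXE, 10-min compound preincubation and a 60-min NADPH-supported step at RT.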

Structure (SMILES) | outcome
CC(C)(C)NCC(O)c1cc(Cl)c(N)c(Cl)c1 (stereo unspecified) | inactive
Clc1cccc(N2CCNCC2)c1 | inactive
CC(C)CC(N(C)C)C1(c2ccc(Cl)cc2)CCC1 (stereo unspecified) | inactive
NCC(CC(=O)O)c1ccc(Cl)cc1 (stereo unspecified) | inactive
COc1ccc(Cc2nccc3cc(OC)c(OC)cc23)cc1OC | inactive
Cc1cc(SCc2sc(-c3ccc(C(F)(F)F)c(F)c3)nc2C)ccc1OCC(=O)O | inactive
CCC1C(=O)OCC1Cc1cncn1C (stereo unspecified) | inactive
NN=C(N)N | inactive

Target: Cytochrome P450 2D6 (Homo sapiens) (UniProt P10635)
Sequence (P10635 whole entry, looked up): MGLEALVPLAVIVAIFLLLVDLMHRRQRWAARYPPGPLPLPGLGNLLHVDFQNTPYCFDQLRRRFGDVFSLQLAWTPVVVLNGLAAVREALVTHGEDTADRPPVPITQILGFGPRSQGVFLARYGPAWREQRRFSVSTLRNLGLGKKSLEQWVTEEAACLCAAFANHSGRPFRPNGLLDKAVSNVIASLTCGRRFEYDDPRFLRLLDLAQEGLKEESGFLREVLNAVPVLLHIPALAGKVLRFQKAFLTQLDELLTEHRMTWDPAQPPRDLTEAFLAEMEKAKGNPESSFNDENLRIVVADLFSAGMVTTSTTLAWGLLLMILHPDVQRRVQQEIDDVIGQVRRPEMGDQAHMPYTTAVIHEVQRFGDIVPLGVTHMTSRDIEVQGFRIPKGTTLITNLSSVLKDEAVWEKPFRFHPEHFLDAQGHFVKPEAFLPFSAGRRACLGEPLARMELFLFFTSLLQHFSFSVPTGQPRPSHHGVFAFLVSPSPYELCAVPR
Assay: qHTS Assay for Inhibitors and Substrates of Cytochrome P450 2D6 (AID 891); note: potency is the fitted concentration of half-maximal effect; nearly all actives have a fitted effect of over 60% in size
Details: recombinant CYP2D6, luciferin-ME EGE luminescence; series mostly up to 57.1 µM
Summary of the method: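 Human CYP2D6 (5 nM) with 30 uM Luciferin-ME EGE (at Km) in 100 mM KPO4, compound preincubated 10 min, then NADPH regeneration system for 60 min at room temperature. Luciferin read by luminescence; normalized to 1.43 uM quinidine.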

Structure (SMILES) | Potency
Clc1cccc(N2CCNCC2)c1 | 3.98 µM (active)
CN(C)CCC=C1c2ccccc2CCc2ccccc21 | 7.94 µM (active)
c1ccc(C2CC2)c(OCC2=NCCN2)c1 | 5.01 µM (active)
Cc1nc2n(c(=O)c1CCN1CCC(c3noc4cc(F)ccc34)CC1)CCCC2 | 3.16 µM (active)
COc1ccc(Cc2nccc3cc(OC)c(OC)cc23)cc1OC | 12.6 µM (active)
COc1cc2c(c(OC)c1OC)-c1ccc(OC)c(=O)cc1[C@@H](NC(C)=O)CC2 | 0.794 µM (active)
Cc1c(OCC(F)(F)F)ccnc1CS(=O)c1nc2ccccc2[nH]1 (stereo unspecified) | 31.6 µM (active)
CCCN(CCC)CCc1cccc2c1CC(=O)N2 | 3.16 µM (active)
